{"source": "ChEMBL document CHEMBL4513216", "about": "“Probing the Open Global Health Chemical Diversity Library for Multistage-Active Starting Points for Next-Generation Antimalarials” (ACS Infect Dis, 2020)", "note": "The whole screen tested about 69,000 compounds, of which about 8,600 (12%) showed an effect of 50% or more. This is one part of a sample in which strong results are shown more often than they occur."}
{"tested_on": "Plasmodium berghei", "assay": "Screen against P. berghei liver stage (PbLuc), transformed with Luciferase, at 10uM", "format": "functional, HepG2", "details": "tested at 10 uM", "units": {"INHIBITION": "%"}}
{"smiles": "CC(=O)N(Cc1ncc(C)o1)C1CCN(CCc2cccs2)C1", "note": "(stereo not drawn)", "INHIBITION": 12.7}
{"smiles": "O=C(CCc1ccsc1)N1CCCCC1Cn1cccn1", "note": "(stereo not drawn)", "INHIBITION": -23.9}
{"smiles": "CCC(Nc1ccc(CCN2CCCCC2)cc1)C(N)=O", "note": "(stereo not drawn)", "INHIBITION": 57.2}
{"smiles": "CC(C)(O)CN1CC(C)(C)CN(C(=O)CCc2ccccc2)CC1=O", "INHIBITION": 44.9}
{"smiles": "CCC(CNC(=O)c1cc(OC)ccc1Br)N1CCc2ccccc2C1", "note": "(stereo not drawn)", "INHIBITION": 33.5}
{"smiles": "O=C1CN(C(=O)C2CN(c3cccc(F)c3)CCO2)CCN1", "note": "(stereo not drawn)", "INHIBITION": 13.35}
{"smiles": "c1cc(CN2CC[C@@H]3CN(c4cnccn4)C[C@@H]3C2)ccn1", "INHIBITION": 27.6}
{"smiles": "Cc1csc2ncc(-c3ccnc(N4CCCN(C)CC4)n3)c(=O)n12", "INHIBITION": 26.3}
{"smiles": "Cc1ccc(N2CCCC(NCc3ccsc3)C2)nn1", "note": "(stereo not drawn)", "INHIBITION": 5.44}
{"smiles": "O=C(C1CC(=O)N(c2ccccc2Br)C1)N1CCCCCC1", "note": "(stereo not drawn)", "INHIBITION": 21.8}
{"smiles": "CCOc1ccc2[nH]c(=O)c(CN3CCN(S(N)(=O)=O)CC3)cc2c1", "INHIBITION": 94.3}
{"smiles": "O=c1c(NCCNCCO)c(N2CCN(c3ccc(F)cc3)CC2)c1=O", "INHIBITION": 23}
{"smiles": "CC(C)N1CC2(CCCN(Cc3noc(C4CCCC4)n3)C2)CCC1=O", "note": "(stereo not drawn)", "INHIBITION": 50.5}
{"smiles": "CC(C)c1nc2c(n1C)CCN(CC(=O)Nc1cccnc1)C2", "INHIBITION": -55.4}
{"smiles": "COc1cccc(S(=O)(=O)NC2CNC(=O)C2)c1", "note": "(stereo not drawn)", "INHIBITION": -12.2}
{"smiles": "O=C(NCC1CC1)c1n[nH]c2c1CNCC2", "INHIBITION": -8.51}
{"smiles": "Cc1ccc(-c2nc(CN3CCOCC3)no2)cc1N1CCNC1=O", "INHIBITION": 30}
{"smiles": "O=C(CN1C=Nc2ccccc2S1(=O)=O)NCCc1cccs1", "INHIBITION": 53.8}
{"smiles": "c1csc(CN2Cc3nccn3CC(Cn3cncn3)C2)c1", "note": "(stereo not drawn)", "INHIBITION": -22.1}
{"smiles": "N#Cc1ccc(N2CCC3(CCC(=O)N3CCN3CCCC3)CC2)nc1", "INHIBITION": 68.4}
{"smiles": "CCc1nn(C)c(Cl)c1CN1CCN(c2ccc(C(N)=O)cn2)CC1", "INHIBITION": 40.7}
{"smiles": "CC(=O)NCC(=O)N1CCOCC(Cc2ccc3c(ccn3C)c2)C1", "note": "(stereo not drawn)", "INHIBITION": -2.995}
{"smiles": "CC(=O)N1CCCCCC1C1CCN(Cc2nnc(C(C)(C)C)o2)CC1", "note": "(stereo not drawn)", "INHIBITION": 66.5}
{"smiles": "O=C(O)C1CN(c2cncc(Cc3ccccc3)n2)C1", "INHIBITION": 8.35}
{"smiles": "CCS(=O)(=O)N1CCc2c(COCc3ccncc3)cncc2C1", "INHIBITION": 66.6}
{"smiles": "c1c2c(nn1CC1CC1)C(CNC1CCOCC1)OCC2", "note": "(stereo not drawn)", "INHIBITION": 15.3}
{"smiles": "Cc1cccc2c1nc1n2[C@@H](CNC(=O)NC(C)C)COC1", "INHIBITION": 11.6}
{"smiles": "CCc1nccn1-c1nccnc1C1CCN(C(=O)COC)CC1", "INHIBITION": 67.7}
{"smiles": "NC(=O)[C@H]1CCCN(c2nccc(-c3c[nH]nc3-c3cccnc3)n2)C1", "INHIBITION": 54.5}
{"smiles": "CC(C)C(=O)NCC(=O)N1CCC2(CC1)c1ccccc1[C@@H](N)[C@@H]2O", "INHIBITION": -26.1}
{"smiles": "CCC(C)NC(=O)Nc1cccc(OCC#N)c1", "note": "(stereo not drawn)", "INHIBITION": 5.29}
{"smiles": "CCCc1cc(NC2CCc3nc(CC)nn3C2)n2ncnc2n1", "note": "(stereo not drawn)", "INHIBITION": 16.6}
{"smiles": "Fc1cnc(N2CCc3nnc(COc4ccccn4)n3CC2)nc1", "INHIBITION": -58.7}
{"smiles": "Cc1ccc(CN2CCC3(CCN(Cc4ccncc4)CC3)CC2)cc1", "INHIBITION": 33}
{"smiles": "CCN(C(=O)C(C)S(=O)(=O)Cc1nc(C)no1)c1ccccc1", "note": "(stereo not drawn)", "INHIBITION": 26.9}
{"smiles": "OC(CN1CCC(c2ccn[nH]2)CC1)c1cccc(C(F)(F)F)c1", "note": "(stereo not drawn)", "INHIBITION": -33.9}
{"smiles": "O=C(c1ccc(-n2cnnc2)nc1)N1CCCC(O)(CO)CC1", "note": "(stereo not drawn)", "INHIBITION": 8.38}
{"smiles": "O=C(C[C@@H]1COC[C@H]2CN(Cc3ccccc3)C[C@@H]12)N1CCCC1", "INHIBITION": 41.2}
{"smiles": "Cc1nc2cc(O)nn2c(C)c1CCC(=O)N(C)Cc1ccccc1", "INHIBITION": -24.8}
{"smiles": "O=C(C1CCOC1)N1C[C@H]2CN(Cc3cccnc3)C(=O)[C@H]2C1", "note": "(stereo partly drawn)", "INHIBITION": 17.7}
{"smiles": "O=c1[nH]c2c(c(=O)n1C1CCCCC1)CCC2Nc1ccccn1", "note": "(stereo not drawn)", "INHIBITION": 24.2}
{"smiles": "O=C(N[C@H]1CCCC[C@@H]1O)c1ccc2nc(-c3ccccc3)[nH]c2c1", "INHIBITION": -85.3}
{"smiles": "Cc1ccc(CN2CCCC3(CCCC(=O)N3)C2)s1", "note": "(stereo not drawn)", "INHIBITION": 21.1}
{"smiles": "Cc1nonc1CC(=O)N1C[C@H]2CC[C@@H](C1)N(Cc1ccccc1)C2=O", "INHIBITION": 0.139}
{"smiles": "CS(=O)(=O)CCC(=O)NC1(c2cccc(Br)c2)CC1", "INHIBITION": 5.14}
{"smiles": "CC(C)C(=O)N1CCC2(CCCN(CCOc3ccccc3)C2)C1", "note": "(stereo not drawn)", "INHIBITION": -4.27}
{"smiles": "c1cnn(CCNCc2cnc(N3CCCC3)nc2)c1", "INHIBITION": -1.04}
{"smiles": "O=C(c1ccccn1)N1CCCC2(CCN(c3ccsc3)C2=O)C1", "note": "(stereo not drawn)", "INHIBITION": 35.6}
{"smiles": "CNC(=O)[C@@H](c1ccccc1)N1CCC[C@H]1C(=O)NCc1cccnc1", "INHIBITION": -1.12}
{"smiles": "CN(C)c1ncc(CNC(=O)Nc2ccccc2C(F)(F)F)n1C", "INHIBITION": 36.9}
{"smiles": "COCC1c2c(cnn2C)CCN1Cc1ccc(C)o1", "note": "(stereo not drawn)", "INHIBITION": 34.4}
{"smiles": "O=C(CCNCc1cc(O)c2cc(F)ccc2n1)N1CCCC1", "INHIBITION": 30.4}
{"smiles": "COc1cccc(CCNC(=O)c2ccc(=O)n(C)c2)c1", "INHIBITION": 24.2}
